Bioassay records as filed in PubChem BioAssay.
Shown are actives, neighbours in structure and some others; about 0.92% of the full set was active somewhere.
LAP4 TOR yeast = modulators of LAP4-GFP expression in yeast, primary screen, S. cerevisiae, multiplex flow cytometry, MLPCN library; hit rate 0.34% among 320,000; AID 2023, 2009; GFP response vs DMSO, % at 10 µM; 3 h; median GFP as percent of DMSO wells;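 active = GFP response vs DMSO above a set limit, about the screen mean plus 3 SD, cut at about 150% in these data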
AGP1-GFP MLPCN = modulators of AGP1-GFP expression in yeast TOR pathway, primary screen, cell-based, multiplex flow cytometry, S. cerevisiae, MLPCN library | hit rate 0.02% among 320,000 | 3 h; GFP as percent of DMSO wells | GFP response vs DMSO, % at 10 µM;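 active = GFP response relative to DMSO above a set limit, near screen average plus 3 SD, cut at about 150% in these data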;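 also: median GFP channel fluorescence of the gated AGP1 strain per well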
MEP2 TOR yeast = modulators of MEP2-GFP levels in yeast, primary screen, S. cerevisiae, multiplex flow cytometry, MLPCN library; AID 2016, 2009; GFP response vs DMSO, % at 10 µM; S. cerevisiae MEP2-GFP strain, 3 h; 100% = DMSO control level; hit rate 0.51% among 330,000;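 active = GFP response versus DMSO above a set limit, roughly screen mean plus 3 SD, cut at about 180% in these data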;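 also: median GFP fluorescence of the barcode-gated MEP2-GFP cells per well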
RPL19A TOR yeast = RPL19A-GFP expression modulators in yeast, primary screen, cell-based, S. cerevisiae, multiplex flow cytometry, MLPCN; AID 2025, 2009; S. cerevisiae RPL19A-GFP strain, 3 h; hits give low values; hit rate 0.3% among 330,000; percent response vs DMSO, % at 10 µM;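 active = percent response vs DMSO below 50%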;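 also: median channel GFP fluorescence of the barcoded RPL19A-GFP strain; lower means less RPL19A-GFP as with rapamycin TOR inhibition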
CIT2-GFP yeast = modulators of CIT2-GFP expression in yeast, primary screen, S. cerevisiae, GFP fusion, multiplex flow cytometry, MLPCN library; hit rate 0.065% among 320,000; GFP response vs DMSO, % at 10 µM; S. cerevisiae CIT2-GFP strain, 3 h; 100 means same as DMSO wells; AID 2029, 2009;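 active = GFP response relative to DMSO above a set limit, near the screen mean plus 3 SD, cut at about 150% in these data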;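 also: ratio of well median GFP fluorescence to mean of DMSO wells on the plate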
LAP4 cherry2 = LAP4-GFP expression modulators in yeast, confirmation, cell-based, second cherry pick, flow cytometry; shares compounds with LAP4 TOR yeast; S. cerevisiae LAP4-GFP strain, 3 h; GFP response vs DMSO, % at 10 µM; hit rate 20% among 590; AID 2621, 2010;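 active = GFP signal as percent of the solvent control above about 150%, meaning raised reporter expression, limit read from the data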
MEP2 cherry2 = modulators of MEP2-GFP levels in yeast, confirmation, S. cerevisiae, flow cytometry GFP, second cherry picks; shares compounds with LAP4 TOR yeast; S. cerevisiae MEP2-GFP strain, 3 h; AID 2622, 2010; GFP response vs DMSO, % at 10 µM; hit rate 10% among 590;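 active = GFP signal above 150% of the solvent control wells, that is a rise of more than half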;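 also: median channel GFP fluorescence of all gated yeast cells per well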
RPL19A GFP CP2 = RPL19A-GFP modulators in TOR pathway yeast, confirmation, cell-based, S. cerevisiae, flow cytometry, second cherry pick. shares compounds with LAP4 TOR yeast. S. cerevisiae RPL19A-GFP strain, 3 h; hits give low values; 100% means same as DMSO wells. GFP response vs DMSO, % at 10 µM. hit rate 3% among 590;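 active = under 65% GFP response relative to DMSO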;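 also: median GFP channel fluorescence per well over the all cells gate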
CIT2-GFP pick2 = modulators of CIT2-GFP expression in yeast, confirmation, flow cytometry, second cherry pick, single plex; shares compounds with LAP4 TOR yeast; S. cerevisiae CIT2-GFP strain, 3 h; DMSO control wells read 100%; GFP response vs DMSO, % at 10 µM; hit rate 8% among 590;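 active = GFP response vs DMSO above about 150%, limit read from the data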;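 also: median green fluorescence per well over all gated yeast cells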
AGP1 GFP CP2 = AGP1-GFP expression modulators, hit retest, confirmation, cell-based, flow cytometry, S. cerevisiae, cherry pick set 2 | shares compounds with LAP4 TOR yeast | S. cerevisiae AGP1-GFP strain, 3 h | percent response vs DMSO, % at 10 µM | 590 tested, under 10 active;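 active = over 150 percent of DMSO response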;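 also: median GFP channel fluorescence over all cells without mother daughter split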
s288c autofluor = compound autofluorescence in yeast s288c, dose response, artefact control for yeast TOR pathway GFP screen, s288c strain; shares compounds with LAP4 TOR yeast; S. cerevisiae s288c, 520 nm autofluorescence, flow cytometry, 3 h; hits give high values; zero means same as solvent-only cells; fluorescence change (kMESF span) at 33 µM; 610 tested, under 10 active; AID 2757, 2010;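 active = fluorescence span over the dose series, or activity score, above about 33, limit read from the data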
Numbers stand for hits; i = inactive; ? = inconclusive; nt = no result shown; [ ] = dose if it differs, or a comment.

SMILES	LAP4 TOR yeast	AGP1-GFP MLPCN	MEP2 TOR yeast	RPL19A TOR yeast	CIT2-GFP yeast	LAP4 cherry2	MEP2 cherry2	RPL19A GFP CP2	CIT2-GFP pick2	AGP1 GFP CP2	s288c autofluor
COc1cccc(CNC(=O)COC(=O)c2nc(Cl)c(Cl)c(Cl)c2Cl)c1	i	i	i	i	i	nt	nt	nt	nt	nt	nt
CC1CCN(C(=O)C(=O)c2cn(CC(=O)N3CCCC3)c3ccccc23)CC1	i	i	i	i	159	i	i	i	i	i	nt
CC(C)n1nccc1N(Cc1ccc(Br)cc1)S(=O)(=O)c1ccccc1	i	i	i	i	i	nt	nt	nt	nt	nt	nt
Cc1ccsc1/C=c1\sc2ncnn2c1=O	i	i	i	i	i	nt	nt	nt	nt	nt	nt
CN(C(=O)CSc1nnc(-c2ccco2)n1Cc1ccccc1)C1CCS(=O)(=O)C1 (stereo unspecified)	i	i	i	i	i	nt	nt	nt	nt	nt	nt
O=C(Oc1cccc2cccnc12)c1ccc(Br)o1	i	i	i	i	i	i	i	i	i	i	i
O=C1Nc2ccccc2/C1=C/C(=O)c1cccs1	i	?	i	i	?	nt	nt	nt	nt	nt	nt
Cc1cccc(NC(=O)CN2CCc3cc4c(cc3C2C)OCCCO4)c1 (stereo unspecified)	i	i	i	i	i	nt	nt	nt	nt	nt	nt
O=C(Oc1oc(-c2ccco2)nc1C=Nc1ccccc1)c1ccoc1	216.8	i	i	i	i	nt	nt	nt	nt	nt	i
CCCCc1ccc(NC(=O)CC(C)=O)cc1	i	i	i	i	i	i	174.7	i	151.6	i	i
CC(C)[C@@]1(c2ccccc2)ON(c2ccccc2C(F)(F)F)C1=O	i	i	i	i	i	i	i	i	i	i	i
CC(C)(C)C1C/C(=C/c2ccccn2)C(=O)/C(=C/c2ccccn2)C1 (stereo unspecified)	162.2	i	i	i	i	180.8	i	i	i	i	i
COc1ccc(NC(=O)Nc2ccc(F)cc2F)c(C)c1	i	i	i	i	i	nt	nt	nt	nt	nt	nt
CCCCC1OC23CCCCC2C(C#N)(C(=N)O3)C1(C#N)C#N (stereo unspecified)	i	i	189.3	i	i	nt	nt	nt	nt	nt	i
O=C(Nc1ccc(N2CCOCC2)cc1)C1CCN(S(=O)(=O)c2ccc3c(c2)OCCO3)CC1	254[may fluoresce green]	i	340[may fluoresce green]	i	231[may fluoresce green]	i	i	i	i	i	i
COc1ccc2c(c1)CC/C(=C/c1cc(OC)c(OC)c(OC)c1)C2=O	i	i	i	i	i	nt	nt	nt	nt	nt	nt
COc1ccc(-c2cn(Cc3ccc(C(=O)c4ccccc4)cc3)nn2)cc1	163.8	i	i	i	i	i	i	i	i	i	nt
CC1=C/C(=N\OS(=O)(=O)c2ccccc2)C(C(C)C)=CC1=O	191	i	i	i	i	172	157	i	i	i	i
CCCC(=O)Nc1ccc(-c2csc(N/N=C\c3ccncc3)n2)cc1	i	i	i	i	i	nt	nt	nt	nt	nt	nt
COc1ccc2c(c1)c(/C=C/c1cc[n+](C)cc1)cn2C	i	i	214	i	196	nt	nt	nt	nt	nt	i
COc1ccccc1N1C(=O)CC(c2ccccc2)CC1=O	i	i	i	i	i	nt	nt	nt	nt	nt	nt
O=[N+]([O-])c1cccnc1S(=O)(=O)c1ccccc1	i	i	i	i	i	nt	nt	nt	nt	nt	nt
CC(C)CC1NC(=O)c2cc(Cl)ccc2-n2c1nc1ccc(F)cc1c2=O (stereo unspecified)	i	i	i	i	i	nt	nt	nt	nt	nt	nt
Clc1cnc(N/N=C/c2ccco2)c(Cl)c1	i	i	i	i	i	nt	nt	nt	nt	nt	nt
N#CCCN(C(=O)COC(=O)c1ccc(CNS(=O)(=O)c2ccc(F)c(Cl)c2)cc1)c1ccc(F)cc1	i	i	i	i	i	nt	nt	nt	nt	nt	nt
SMILES	LAP4 TOR yeast	AGP1-GFP MLPCN	MEP2 TOR yeast	RPL19A TOR yeast	CIT2-GFP yeast	LAP4 cherry2	MEP2 cherry2	RPL19A GFP CP2	CIT2-GFP pick2	AGP1 GFP CP2	s288c autofluor
O=c1c2c([N+](=O)[O-])cc([N+](=O)[O-])cc2sn1-c1ccc(Br)cc1	i	i	i	32.0	i	i	i	i	i	i	nt
O=C(CCS(=O)(=O)c1ccccc1)Nc1nc(-c2ccccn2)cs1	i	i	i	i	i	i	i	i	i	i	i
CC(C)[C@]1(c2ccc(Cl)cc2)ON(c2ccccc2C(F)(F)F)C1=O	i	i	i	i	i	i	i	i	i	i	i
CCCOC1CCCN(C(=O)c2cc(COc3ccc(-n4cncn4)cc3)on2)C1 (stereo unspecified)	i	i	i	i	i	nt	nt	nt	nt	nt	nt
N=C1/C(=C\c2coc3ccccc3c2=O)C(=O)N=C2SC(c3ccncc3)=NN12	i	i	i	i	i	i	i	i	162.7	i	i
COc1ccccc1N1CCN(C(=O)c2ccc3c(c2)CCN3S(C)(=O)=O)CC1	i	i	i	i	i	nt	nt	nt	nt	nt	nt
Clc1cnc(N/N=C/c2cccs2)c(Cl)c1	158	i	i	i	i	nt	nt	nt	nt	nt	i
CCCn1c(C2CCCN2c2nc(-c3cccc(Br)c3)cs2)nc2ccccc21 (stereo unspecified)	i	i	i	i	i	nt	nt	nt	nt	nt	nt
CC(=O)Oc1cccc(N2C(=O)c3cccc4c([N+](=O)[O-])ccc(c34)C2=O)c1	177.7	i	227.3	i	i	177.3	281.2	i	225.3	i	i
CC/C=C/C(=O)N1CC2(CC(c3cccc(NC(=O)COc4ccc(Cl)cc4)c3)=NO2)C[C@H]1C(N)=O (stereo partly specified)	i	i	i	i	i	nt	nt	nt	nt	nt	nt
NC(=O)CSc1oc(-c2ccco2)nc1S(=O)(=O)c1ccccc1	i	i	i	i	i	nt	nt	nt	nt	nt	nt
Cc1ccc(/C=c2\sc3nc(-c4cccs4)nn3c2=O)o1	174	i	i	i	i	nt	nt	nt	nt	nt	i
Cc1ccc(OCCOC(=O)c2cccc(S(=O)(=O)N3CC(C)OC(C)C3)c2)cc1 (stereo unspecified)	i	i	i	i	i	nt	nt	nt	nt	nt	nt
CCOC(=O)CSC1=NC(=O)/C(=C/c2ccc(OC)cc2)S1	152.3	i	i	i	i	nt	nt	nt	nt	nt	i
O=C(O)c1cccc(-n2cccc2/C=C\[N+](=O)[O-])c1	i	i	i	i	i	nt	nt	nt	nt	nt	nt
Nc1nc(NCc2ccccc2)nc(Nc2ccc(F)cc2)c1[N+](=O)[O-]	i	i	i	i	i	nt	nt	nt	nt	nt	nt
